Rows were chosen to be rich in hits. Some 2.2% of all compounds tested hit in one or more screens of this group.
M1 PAM = potentiates human M1 receptor response to acetylcholine | 360,000 tested, 0.088% active | P11229 | CHO-K1 hM1, Fluo-8 calcium fluorescence, ACh EC20; 0% = ACh EC20, 100% = maximal ACh | activation, % at 3 µM; in the data active = activation above about 19%, passing the limit was not always enough
M1 ag = agonists of human M1 muscarinic receptor; P11229; CHO-K1 hM1, Fluo-8 calcium fluorescence, agonist mode; 0% DMSO, 100% acetylcholine EC100; activation, % at 3 µM; 360,000 tested, 0.33% active; AID 588814;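 active = activation above the run's mean compound activation plus 3 SD, cut at about 16% in these data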;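 also: peak over basal fluorescence ratio within a 140 s kinetic read after compound addition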
M4 ag = agonists of human muscarinic M4 receptor (CHRM4). P08173. CHO-K1 hM4/Gqi5, Fluo-8 calcium fluorescence; vehicle 0%, full acetylcholine response 100%. activation, % at 3 µM. 360,000 tested, 0.14% active. AID 624127;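 active = activation above the run mean over all test wells plus 3 SD, cut at about 32% in these data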;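 also: peak over basal fluorescence ratio per well then scaled between controls; 0% = DMSO wells and 100% = acetylcholine at EC100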
Target sequence (P08173 whole entry, looked up): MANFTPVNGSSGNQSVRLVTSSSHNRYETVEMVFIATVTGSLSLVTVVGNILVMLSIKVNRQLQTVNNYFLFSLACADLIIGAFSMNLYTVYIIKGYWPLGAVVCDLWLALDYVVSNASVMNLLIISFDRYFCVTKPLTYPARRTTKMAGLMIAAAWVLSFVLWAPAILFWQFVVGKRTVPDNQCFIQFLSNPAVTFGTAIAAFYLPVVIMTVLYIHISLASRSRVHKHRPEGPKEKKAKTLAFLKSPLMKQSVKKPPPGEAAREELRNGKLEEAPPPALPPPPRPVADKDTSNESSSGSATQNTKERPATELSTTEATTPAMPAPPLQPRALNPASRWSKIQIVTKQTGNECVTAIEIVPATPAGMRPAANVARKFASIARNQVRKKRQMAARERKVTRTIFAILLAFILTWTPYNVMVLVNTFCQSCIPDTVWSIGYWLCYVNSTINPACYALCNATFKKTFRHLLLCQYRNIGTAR
M1 antag = human CHRM1 antagonism; P11229; 360,000 tested, 1.3% active; AID 588852; inhibition, % at 3 µM; CHO-K1 hM1, Fluo-8 calcium fluorescence, ACh EC80 antagonist;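 active = percent inhibition above its own plate's cutoff, namely the mean of that plate's compound wells plus 3 SD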;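 also: peak over basal fluorescence ratio during 140 s after agonist addition; 0% = ACh EC80 plus DMSO and 100% = DMSO alone without agonist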
CHRM4 PAM = positive allosteric modulators of human muscarinic M4 receptor. CHO-K1 hM4/Gqi5, Fluo-8 calcium fluorescence, ACh EC20; 0% = ACh EC20, 100% = maximal ACh. activation, % at 3 µM. 360,000 tested, 0.4% active;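 active = activation above its plate's cutoff, the mean activation of sample wells plus 3 SD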
CHRM4 antagonist = blocks acetylcholine activation of human M4 receptor | CHO-hM4 cells, ACh EC80, Fluo-8 calcium fluorescence | P08173 | 360,000 tested, 0.73% active | inhibition, % at 3 µM;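 active = inhibition above its plate's cutoff, the mean inhibition of sample wells plus 3 SD, cut at about 27% in these data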;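 also: 0% = acetylcholine EC80 with DMSO and 100% = DMSO without agonist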
An asterisk follows results filed as active; x = not tested or not shown.

SMILES	M1 PAM	M1 ag	M4 ag	M1 antag	CHRM4 PAM	CHRM4 antagonist
COc1ccc(NC(=O)COC(=O)c2c3c(nc4ccccc24)CCCC3)cc1	-9	0	9	32*	-10	14
COC(=O)C1=CN(C2CC2)C=C(C(=O)OC)C1c1ccc(C(=O)OC)cc1	-25	-7	1	34*	18	-10
O=C(COc1coc(CN2CCc3ccccc32)cc1=O)Nc1ccc([N+](=O)[O-])cc1	1	-1	2	1	-2	0
CC1(C)CC(=O)C2=C(C1)NCN(Cc1ccccc1)C2	5	-2	1	-5	34*	-4
COc1ccc(CCC(C)N2CCC(CO)(Cc3ccccc3)CC2)cc1 (stereo not given)	-9	-8	4	-8	-10	33*
COC(=O)c1cc(NS(=O)(=O)c2ccc(NCc3cccnc3)c(N)c2)cc(C(=O)OC)c1	6	-7	0	-1	-5	4
CCN(CC)CCCn1c2c(c(SCC(=O)Nc3ccc(F)c(F)c3)nc1=O)CCC2	-10	-7	0	7	3	-4
Cc1cccc(Nc2ncccc2C(=O)NCc2cccs2)c1C	-2	4	6	13	19	38*
CNC(=S)N1C2CCCC1CC(NC(=O)c1ccc(C)cc1)C2 (stereo not given)	11	-6	1	-13	-4	2
O=C(COC(=O)c1ccc2ncsc2c1)Nc1ccc(OC(F)(F)F)cc1	9	-3	4	-6	-4	17
O=C(CCCc1nc(-c2ccccc2Cl)no1)NCc1cccnc1	8	-5	2	-6	8	11
COc1ccccc1CCNCc1ccc(OC)c(OCc2ccccc2)c1	-24	7	28	34*	-13	24
CN1CCN(C2Cc3ccccc3Sc3ccc(Cl)cc32)CC1 (stereo not given)	-22	-3	6	74	-19	52*
CC(=O)OCCN(C)c1cc(SC(C)C)c2nonc2c1[N+](=O)[O-]	2	-6	2	1	-3	-3
Cc1cc(O)ccc1-c1cc(C(=O)NCc2ccc(F)cc2)[nH]n1	-3	25*	15	3	2	-24
Cc1ccc(S(=O)(=O)c2ccc([N+](=O)[O-])o2)cc1	0	-5	0	4	-5	36*
OC(CNCCNc1ncccc1C(F)(F)F)Cn1ccc2ccccc21 (stereo not given)	-3	20*	10	0	-9	-1
CN(CC(=O)Nc1ccc(F)cc1)C(=O)CSc1ccc2c(c1)OCCO2	5	-2	2	-3	-2	-3
O=C(CN1C(=O)c2cccnc2Oc2ccc(Cl)cc21)NC1CCCCCC1	-3	-2	0	12	-1	2
O=C(N/C(=C/c1cccnc1)C(=O)N1CCOCC1)c1ccccc1	7	-6	1	-7	21*	-8
Cc1c(C(=O)OCCN2CCCCC2)oc2ccccc12	-21	-4	1	92*	-19	23
O=P(CCN1CCCCC1)(c1ccccc1)c1ccccc1	-23	-6	0	71*	-8	-5
COc1ccc(CNC(=O)CC[C@H]2O[C@@H](n3ccc(=O)[nH]c3=O)[C@H](O)[C@@H]2O)cc1	2	1	1	-26	0	-4
CC(=O)N1CCN(c2ccc(NC(=O)COc3ccc(Cl)cc3Cl)cc2)CC1	1	1	11	-2	-6	-1
CC(=O)Nc1ccc(C(=O)N2CCc3cc4c(cc3C2C)OCCCO4)cc1 (stereo not given)	-33	-13	1	57*	-14	39*
SMILES	M1 PAM	M1 ag	M4 ag	M1 antag	CHRM4 PAM	CHRM4 antagonist
C[C@]12CCC(=O)C=C1CCC1C2CC[C@@]2(C)C1CCC21OCCO1 (stereo not given in full)	2	-4	2	4	1	-1
O=C(OCC(=O)N(C1CCCCC1)C1CCCCC1)c1ccco1	6	-4	1	-6	1	-4
CC(C(=O)NC(=O)NC1CCCCC1)N1CCN(C(c2ccccc2)c2ccccc2)CC1 (stereo not given)	-12	-6	-1	9	-27	37*
COc1ccc2c(c1)sc(N)[n+]2Cc1cc(C)cc2cccnc12	-23	-7	6	65*	-36	11
O=C(NCc1ccccn1)c1cc2cc(Br)ccc2oc1=O	1	-5	0	1	-2	3
CCOC(=O)C1CCCN(C(=O)c2ccco2)C1 (stereo not given)	-27	52*	1	15	0	5
CCOC(=O)C1=C(C)OC(N)=C(C#N)C1c1cccc(C)c1 (stereo not given)	13	-4	1	-13	1	0
CC(C)=N/N=C(\c1cccc([N+](=O)[O-])c1)C12CN3CN(CN(C3)C1)C2	-21	15	1	62*	-28	18
Cc1ccc(Nc2ncccc2C(=O)NCc2cccs2)c(C)c1	3	-2	4	3	1	8
O=C(/C=C/c1ccoc1)c1ccccc1O	13	-4	1	-7	0	4
COc1ccccc1C(=O)NNC(=S)NC(=O)c1sc2ccccc2c1Cl	-5	22*	5	0	11	1
Cc1ccc(-c2nnn(CC(=O)N3CCN(c4ccccc4)CC3)n2)o1	30*	4	2	-21	8	-5
CCCNC(=O)C1(C)CCCN(Cc2ccc3c(c2)OCO3)C1 (stereo not given)	10	-6	1	-15	7	-11
COc1ccc2c(c1OC)C(=O)N1c3ccccc3C(=O)N(c3ccc(F)cc3)C21 (stereo not given)	-5	2	17	25*	-15	21
Cc1cc(C)c(S(C)(=O)=O)c(Oc2ccc(F)cc2)n1	7	-4	0	-13	5	-11
O=C(Cc1ccccc1[N+](=O)[O-])Nc1ccccc1C(=O)N1CCOCC1	6	-7	2	-3	-6	7
COc1ccc(C(=O)N(C)Cc2ccccc2F)cc1S(=O)(=O)N1CCCC1	14	-3	3	-7	3	7
O=C(NNc1nc2ccc(F)cc2s1)c1cccc(F)c1	3	4	15	-1	-1	-10
Cc1cc(C)nc(/N=C(\N)Nc2ccc(OCCC(C)C)cc2)n1	-30	33*	105*	84*	-19	86*
NC(=O)c1ccc[n+](CCC[n+]2cccc(C(N)=O)c2)c1	8	-3	1	-7	16	-16

From PubChem BioAssay
